Several values for one entry are separate records, joined by “and”; a condition that tells them apart may be missing. Identical values can stand only once. Inconclusive results are not listed. Activity calls are given as the source filed them. Unless noted, calls follow the shape of the dose curve; as a rule, active = well fitted curve in the direction sought with a large enough effect; inconclusive = small, poorly fitted or top-dose-only effect, or another doubt; inactive = no such curve, though single readings can be large; an effect the other way counts as inactive or inconclusive.
Assays:
[1] = qHTS assay for small molecule disruptors of the mitochondrial membrane potential - 1 hr assay (AID 651754; calls by dose curve; also: % is scaled to controls: 0 for no effect and ±100 for the full control effect; nearly all actives have a fitted effect of over 35% in size)
Method in brief: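 In this qHTS format, a 1 hr compound treatment of HepG2 cells precedes Mito-MPS staining, and membrane potential is judged from aggregate (red) against monomer (green) fluorescence intensity.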

[2] = qHTS assay for small molecule disruptors of the mitochondrial membrane potential - 5 hr assay (AID 651755; calls by dose curve; also: % is scaled to controls: 0 for no effect and ±100 for the full control effect; nearly all actives have a fitted effect of over 40% in size)
Method in brief: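 Seed HepG2 overnight, add compound, incubate 5 hr at 37C and 5% CO2, stain 30 min with Mito-MPS, then measure monomer (490/535 nm) and aggregate (540/590 nm) fluorescence.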

[3] = qHTS assay to identify small molecules that stimulate interleukin-8 (IL-8) secretion (AID 651758; active = well fitted activation curve with a large enough effect in the signal ratio; the % refers to the signal ratio; also: 0% is about no effect)
Method in brief: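 Quantitative HTS in THP-1 monocytic cells at 2000 cells per well, with 16 hrs compound incubation at 37 C. IL-8 in the medium was then quantified by HTRF immunoassay, read after 1-3 hrs at room temperature.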

[4] = qHTS assay for environmental chemicals that activate the Aryl hydrocarbon Receptor (AhR) signaling pathway (AID 651777); conditions: 1A2-DRE human hepatoma cells, luciferase, 24 h; activation: hits give high values; also: % of control where 0% means no effect; nearly all actives have a fitted effect of over 15% in size
Method in brief: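 Induction of CYP1A2 transcription through AhR is detected by luciferase in 1A2-DRE hepatoma cells. Compounds or DMSO act for 24 hr at 37 C before a 30 min One-Glo step at room temperature.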

[5] = target: Peroxisome proliferator-activated receptor alpha (Homo sapiens) (UniProt Q07869); assay: qHTS assay for small molecule agonists of the peroxisome proliferator-activated receptor alpha (PPARalpha) signaling pathway (AID 651778); conditions: PathHunter PPARalpha complementation, chemiluminescence, 6 h; hits give high values; also: % of control where 0% means no effect
Chain of Peroxisome proliferator-activated receptor alpha (Homo sapiens) (Q07869 whole entry, looked up): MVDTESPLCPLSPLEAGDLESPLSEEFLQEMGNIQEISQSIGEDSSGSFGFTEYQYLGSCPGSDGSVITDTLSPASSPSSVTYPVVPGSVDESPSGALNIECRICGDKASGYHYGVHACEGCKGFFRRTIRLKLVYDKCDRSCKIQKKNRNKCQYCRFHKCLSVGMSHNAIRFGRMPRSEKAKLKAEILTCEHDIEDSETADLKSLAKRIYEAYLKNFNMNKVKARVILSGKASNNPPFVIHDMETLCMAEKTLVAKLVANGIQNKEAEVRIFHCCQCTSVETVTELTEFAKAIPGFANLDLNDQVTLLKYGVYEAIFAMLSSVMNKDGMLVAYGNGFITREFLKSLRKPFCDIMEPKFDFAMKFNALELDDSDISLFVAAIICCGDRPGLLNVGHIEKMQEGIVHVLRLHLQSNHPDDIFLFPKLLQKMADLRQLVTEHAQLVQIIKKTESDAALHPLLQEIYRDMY
Method in brief: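 Cells plated at 2,000/well and held overnight at 37 C, 5% CO2, then compound added by pin tool for 6 hr; after PathHunter detection reagent and 60 min at room temperature, chemiluminescence from enzyme complementation was read.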

[6] = target: Nuclear receptor ROR-gamma (Homo sapiens) (UniProt P51449); assay: qHTS assay for small molecule antagonists of the retinoid-related orphan receptor gamma (ROR-gamma) signaling pathway (AID 651802);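 also: CHO cells with doxycycline-induced ROR-gamma expression; luciferase reporter luminescence driven by ROR response element; series mostly up to about 92 µM; % is scaled to controls: 0 for no effect and ±100 for the full control effect; nearly all actives have a fitted effect of over 60% in size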
Chain of Nuclear receptor ROR-gamma (Homo sapiens) (P51449 whole entry, looked up): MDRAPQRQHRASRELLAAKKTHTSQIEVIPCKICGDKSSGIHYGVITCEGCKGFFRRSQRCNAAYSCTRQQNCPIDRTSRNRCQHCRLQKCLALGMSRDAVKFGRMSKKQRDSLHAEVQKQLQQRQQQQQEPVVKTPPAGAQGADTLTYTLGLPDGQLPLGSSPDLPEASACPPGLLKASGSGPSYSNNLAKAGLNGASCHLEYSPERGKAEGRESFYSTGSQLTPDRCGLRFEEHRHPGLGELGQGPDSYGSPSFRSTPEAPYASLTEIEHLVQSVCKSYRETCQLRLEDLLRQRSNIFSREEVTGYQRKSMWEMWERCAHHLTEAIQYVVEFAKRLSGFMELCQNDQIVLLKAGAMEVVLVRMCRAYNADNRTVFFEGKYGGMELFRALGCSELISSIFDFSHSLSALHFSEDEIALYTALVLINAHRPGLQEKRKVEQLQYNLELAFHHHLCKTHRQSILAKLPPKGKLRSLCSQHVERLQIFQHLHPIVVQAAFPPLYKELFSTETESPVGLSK
Method in brief: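 Doxycycline-induced reporter activity in engineered CHO cells (TET-inducible ROR, RORE-LUC) was measured by luminescence after 16hr compound exposure at 37C.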

[7] = qHTS assay for small molecule agonists of the antioxidant response element (ARE) signaling pathway measured by Nrf2-dependant transcriptional activity (AID 720636; active = well fitted curve in the direction sought with a large enough effect in the repeat runs; an effect the other way counts as inactive or inconclusive;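 also: HepG2 cells with an ARE-driven luciferase reporter; % of control where 0% means no effect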)
Method in brief: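 We exposed ARE-luc HepG2 cells, seeded in assay medium with 1% dialyzed FBS and allowed 6 hr to adhere, to test compounds overnight (16 hr, 37 C) before measuring luciferase with ONE-Glo.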

[8] = qHTS assay for small molecule antagonists of the retinoid-related orphan receptor gamma (ROR-gamma) signaling pathway - cell viability counter screen (AID 720652; active = well fitted curve in the direction sought with a large enough effect in the repeat runs; an effect the other way counts as inactive or inconclusive;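 also: CHO reporter cells with doxycycline-induced ROR-gamma expression; series mostly up to about 92 µM; compound exposure lasted 16 hr before ATP read; % is scaled to controls: 0 for no effect and ±100 for the full control effect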)
Method in brief: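 ATP-based viability readout in the ROR-gamma reporter CHO cells after 16 hr compound exposure under doxycycline induction.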

[9] = qHTS assay for small molecule agonists of the antioxidant response element (ARE) signaling pathway measured by Nrf2-dependant transcriptional activity - cell viability counter screen (AID 720653; active = well fitted curve in the direction sought with a large enough effect in the repeat runs; an effect the other way counts as inactive or inconclusive; also: % is scaled to controls: 0 for no effect and ±100 for the full control effect); conditions: ARE-bla HepG2 viability, CellTiter-Glo ATP luminescence, 16 h; hits give low values
Method in brief: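 ARE-bla HepG2 cells (2,000/well) rested 5 hrs at 37C/5% CO2, then exposed to compounds in DMSO for 16 hrs. Viability was read in the same wells as intracellular ATP by luminescence, 30 min at room temperature after reagent addition.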

[10] = qHTS assay for cell viability of HEK293 cells (AID 743288); conditions: ATP luminescence (CellTiter-Glo), 18 h, hits give low values; also: % is scaled to controls: 0 for no effect and ±100 for the full control effect; nearly all actives have a fitted effect of over 50% in size
Method in brief: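 Quantitative high-throughput screen: compounds were pinned onto parental HEK293 cells (2,000 per well) after a minimum 5 h settling at 37 C, incubated 18 h at 37 C, and intracellular ATP measured by luciferase luminescence.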

[11] = qHTS assay for cell viability of the p53RE-bla HCT-116 cell line (AID 743292); also: % is scaled to controls: 0 for no effect and ±100 for the full control effect; nearly all actives have a fitted effect of over 55% in size
Method in brief: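 In this qHTS counter-screen, metabolically competent p53RE-bla HCT-116 cells were counted via their ATP content. Compounds were applied for 16 h at 37 C and luciferase-coupled luminescence was measured.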

[12] = target: Nuclear receptor subfamily 1 group I member 2 (Rattus norvegicus) (UniProt Q9R1A7); assay: qHTS assay for small molecule activators of the rat pregnane X receptor (rPXR) signaling pathway (AID 651751; call rule not given here; also: 0% is about no effect); conditions: rPXR reporter cells, luciferase (One-Glo), 24 h
Chain of Nuclear receptor subfamily 1 group I member 2 (Rattus norvegicus) (Q9R1A7 whole entry, looked up): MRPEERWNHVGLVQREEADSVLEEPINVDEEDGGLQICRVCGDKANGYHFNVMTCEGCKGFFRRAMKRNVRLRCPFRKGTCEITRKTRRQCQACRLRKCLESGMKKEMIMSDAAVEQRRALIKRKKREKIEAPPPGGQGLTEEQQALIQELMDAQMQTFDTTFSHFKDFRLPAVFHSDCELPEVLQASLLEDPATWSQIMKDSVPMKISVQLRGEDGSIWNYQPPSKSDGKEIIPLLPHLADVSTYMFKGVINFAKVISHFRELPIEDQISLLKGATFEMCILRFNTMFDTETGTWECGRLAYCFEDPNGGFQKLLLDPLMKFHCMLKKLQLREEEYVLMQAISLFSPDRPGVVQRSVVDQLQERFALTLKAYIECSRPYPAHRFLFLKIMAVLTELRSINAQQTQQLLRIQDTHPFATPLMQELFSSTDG

[13] = qHTS assay for small molecule activators of the human pregnane X receptor (PXR) signaling pathway (AID 720659; call rule not given here; also: 0% is about no effect)
[14] = target: Tumor necrosis factor (Homo sapiens) (UniProt P01375); assay: qHTS assay to identify small molecules that stimulate Tumor Necrosis Factor-alpha (TNF-alpha) secretion (AID 651757; active = well fitted curve in the direction sought with a large enough effect in the signal ratio; the % refers to the signal ratio; also: 0% is about no effect)
Chain of Tumor necrosis factor (Homo sapiens) (P01375 whole entry, looked up): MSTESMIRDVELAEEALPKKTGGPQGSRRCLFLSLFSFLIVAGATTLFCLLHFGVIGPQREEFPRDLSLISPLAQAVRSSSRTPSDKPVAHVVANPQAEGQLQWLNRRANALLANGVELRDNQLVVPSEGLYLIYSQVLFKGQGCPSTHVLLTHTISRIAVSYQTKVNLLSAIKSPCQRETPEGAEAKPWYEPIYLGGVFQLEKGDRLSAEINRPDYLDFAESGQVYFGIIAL
Method in brief: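 Using 3000 THP-1 cells per well, compounds and controls were applied for 17 hrs at 37 C. Detection followed with two labeled anti-TNF-alpha antibodies (cryptate donor, XL665 acceptor) for 3 hr at room temperature, measured by TR-FRET.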

CCOCC(=O)O
inactive: Potency [1] | Potency [2] | Potency [3] | activation [4] -0.35% | max response [5] -1.55% | Potency [6] | outcome [7] | Potency [8] | max response [9] 1.2% | max response [10] -0.256% | Potency [11] | max response [12] 1.81% | outcome [13]

CC(C=O)Cc1ccc(C(C)(C)C)cc1 (centres undefined)
inactive: Potency [1] | Potency [2] | Potency [14] | activation [4] 0.301% and -1.84% | outcome [7] | Potency [8] | max response [10] 9% and 0.62% | Potency [11] | max response [12] 2.84% and 3.47% | outcome [13]

O=C(O)c1ccc(Cl)c(Cl)c1
inactive: Potency [1] | Potency [2] | Potency [3] | activation [4] 1.84% | max response [5] -5.43% | Potency [6] | outcome [7] | Potency [8] | max response [9] -1.66% | max response [10] 1.65% | Potency [11] | max response [12] -0.362% | outcome [13]

O=C(O)c1ccccc1C(=O)O
inactive: Potency [1] | Potency [2] | Potency [3] | max response [5] 0.653% | outcome [7] | Potency [8] | max response [9] -3.39% | max response [10] -4.91% | Potency [11] | max response [12] -4.53% | outcome [13]

CCCCC(CC)COC(=O)CCCCC(=O)OCC(CC)CCCC (centres undefined)
inactive: Potency [1] | Potency [2] | Potency [14] | activation [4] -0.729% and -3.02% | outcome [7] | Potency [8] | max response [9] 11.7% and -4.79% | max response [10] -4.22% and -9.58% | Potency [11] | max response [12] 3.13% and -1.3% | outcome [13]

CC(C)(C)OC=O
inactive: Potency [1] | Potency [2] | Potency [3] | activation [4] -1.07% | max response [5] -0.442% | Potency [6] | outcome [7] | Potency [8] | max response [9] 9.86% | max response [10] 5.3% | Potency [11] | max response [12] 3.48% | outcome [13]

CSCCC=O
inactive: Potency [1] | Potency [2] | Potency [14] | activation [4] -0.987% | Potency [6] | Potency [8] | Potency [11] | max response [12] 4.33%

CC(=O)Nc1ccccc1C
inactive: Potency [1] | Potency [2] | Potency [3] | activation [4] -0.35% | max response [5] -1.36% | outcome [7] | Potency [8] | max response [9] -6.99% | max response [10] -9.82% | Potency [11] | max response [12] -0.909% | outcome [13]

C=C(C)C(=O)OCCCCCC
inactive: Potency [1] | Potency [2] | Potency [14] | max response [5] -8.01% | Potency [6] | outcome [7] | max response [9] -4.89% | Potency [11] | max response [12] -0.698% | outcome [13]

CCCCCCCCN
inactive: Potency [1] | Potency [2] | Potency [3] | activation [4] 1.65% | max response [5] -3.65% | Potency [6] | outcome [7] | Potency [8] | max response [9] 1.34% | max response [10] -5.63% | Potency [11] | max response [12] 0.0694% | outcome [13]

CCCCCO
inactive: Potency [1] | Potency [2] | Potency [14] | activation [4] 0.0119% | Potency [6] | Potency [8] | max response [10] 0.87% | Potency [11] | max response [12] -1.89% | outcome [13]

O=C(O)c1ccc(C(=O)O)cc1
inactive: Potency [1] | Potency [2] | Potency [3] | activation [4] -0.394% and -1.3% | max response [5] -2.31% and 0.244% | Potency [6] | outcome [7] | max response [9] -2.71% and -15.5% | max response [10] 8.37% and 1.4% | Potency [11] | max response [12] -1.05% and -0.301% | outcome [13]

CC(=O)CCc1ccccc1
inactive: Potency [1] | Potency [2] | Potency [14] | max response [5] 0.48% | Potency [6] | outcome [7] | Potency [8] | max response [9] 0.255% | max response [10] 0.331% | Potency [11] | max response [12] 3.15% | outcome [13]

Cc1ccc(C)c([N+](=O)[O-])c1
inactive: Potency [1] | Potency [2] | activation [4] 0.781% | max response [5] -2.55% | Potency [6] | outcome [7] | Potency [8] | max response [9] -4.07% | max response [10] 4.94% | Potency [11] | max response [12] -1.78% | outcome [13]

Cc1ccc2ccccc2c1[N+](=O)[O-]
inactive: Potency [1] | Potency [2] | Potency [3] | activation [4] 1.24% | max response [5] 5.72% | Potency [6] | outcome [7] | max response [9] 14.1% | max response [10] 1.17% | Potency [11] | max response [12] -2.23% | outcome [13]

C=CCCC
inactive: Potency [1] | Potency [2] | Potency [14] | max response [5] -5.85% | Potency [6] | outcome [7] | Potency [8] | max response [9] 3.55% | max response [10] -5.1% | Potency [11] | max response [12] 2.44% | outcome [13]

CCCCC(CC)CNCC(CC)CCCC (centres undefined)
inactive: Potency [1] | Potency [2] | Potency [14] | Potency [6] | outcome [7] | Potency [8] | max response [9] 3.58% | Potency [11] | max response [12] -1.1% | outcome [13]

Source: PubChem BioAssay (NCATS)
